# Hits are enriched below; roughly 9.2% of the tested compounds scored in any of these assays.
# NPC1 promoter act = NPC1 promoter activation; Potency, µM (doses to about 9.22 µM), inactives show top-dose activation, usual class: activators; AID 485313; Huh7 NPC1 promoter luciferase reporter, 24 h; actives 2.4% (n = 320,000); also: % of control where 0% means no effect; nearly all actives have a fitted effect of over 60% in size
#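 Huh7 reporter cells (NPC1 promoter driving luciferase) are dosed with compound for 24 h at 37 °C, 5% CO2; luciferase detection reagent is then added and luminescence measured after 10 min at ambient temperature.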
# SMN2 splice enh = SMN2 splice variant enhancement; HEK293 SMN2-luciferase splicing reporter, luminescence, 30-36 h; Potency, µM (series often up to 46.1 µM), inactives show at the top dose activity change, positive = activation, most hits filed as activators; actives 2.8% (n = 210,000); AID 1458; also: % of control where 0% means no effect; nearly all actives have a fitted effect of over 55% in size
#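 qHTS luciferase splicing reporter: luminescence rises when SMN2 exon 7 is included in transfected HEK293 cells. Compound exposure lasted 30-36 h at 37C, with 4.5 mM final sodium butyrate as control, followed by a ONE-Glo read.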
# ELG1 genotox = inducers of genotoxicity in HEK293T ELG1-luciferase cells. Potency, µM (top dose mostly 46 µM), inactives show at the highest dose activity change, positive = activation, most hits filed as activators. AID 504466. actives 1.3% (n = 330,000). HEK293T ELG1-luciferase reporter, luminescence, 16 h; also: % of control where 0% means no effect; nearly all actives have a fitted effect of over 60% in size
#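 HEK293T cells expressing luciferase-tagged ELG1 were treated with compound or DMSO for 16 hr at 37°C. Luciferase activity was then read after 30 min with ONE-Glo at room temperature; rising signal flags genetic stress.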
# Rab9 prom act = activators of Rab9 promoter; AID 485297; actives 2.8% (n = 320,000); Potency, µM (titrated, usually from 9.22 µM), inactives show at the highest dose activation, negative = inhibition, hits mostly activators; Huh7 Rab9 promoter-luciferase reporter, luminescence, 24 h; also: % of control where 0% means no effect; nearly all actives have a fitted effect of over 60% in size
#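 Rab9 promoter-driven luciferase in stably transfected Huh7 cells; 1500 cells/well rested 2 h, exposed to compound in DMSO for 24 h at 37 °C, 5% CO2. Luminescence read 10 min after adding luciferase reagent at ambient temperature.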
# ELG1 DNA repair = blocks ELG1-dependent DNA repair in HEK293T cells | Potency, µM (series often up to 46.1 µM), without a hit: top-dose activity change, negative = inhibition, usual class: inhibitors | HEK293T ELG1-luciferase reporter, luminescence, 16 h; DNA damage induced by 5-fluorouridine | actives 2.3% (n = 330,000); also: % is scaled to controls: 0 for no effect and ±100 for the full control effect; nearly all actives have a fitted effect of over 55% in size
#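 5-Fluorouridine DNA damage + compound/DMSO, 2,000 cells/well, 16 h, 37 °C/5% CO2. ONE-Glo, 30 min RT, luminescence. Readout = decrease in reporter signal.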
# FLuc counter = firefly luciferase modulation, counter-screen for miR-21 project; Potency, µM (highest dose often 57.5 µM), for the others: top-dose activity change, negative = inhibition, most hits filed as inhibitors; P08659; actives 6.9% (n = 360,000); AID 588342; purified FLuc, Km substrates, luminescence inhibition;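 also: plate controls were vehicle for no effect and reference inhibitor for full effect; nearly all actives have a fitted effect of over 55% in size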
#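 Biochemical qHTS of compounds, final roughly 60 µM downward over six points, against 10 nM purified firefly luciferase using Km concentrations of substrates (10 uM D-luciferin, 10 uM ATP) in Tris acetate pH 7.5 buffer; luminescence output.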
# ELG1 FLuc counter = luciferase inhibition in cell-free luciferin readout for ELG1 hits. Potency, µM (top dose mostly 46.1 µM), for the others: top-dose activity change, negative = inhibition, most hits filed as inhibitors. cell-free firefly luciferase luminescence counter-screen, ViewLux. AID 624247. shares compounds with ELG1 DNA repair. actives 3% (n = 350); also: % is scaled to controls: 0 for no effect and ±100 for the full control effect
# ELG1-Luc inh = confirmation of human ELG1-dependent DNA repair inhibitors | shares compounds with ELG1 DNA repair | HEK293T ELG1-luciferase levels, luminescence; cells co-treated with 5-fluorouridine | Potency, µM (titrated, usually from 46.1 µM), for inactives: at the top dose activity change, negative = inhibition, usual class: inhibitors | actives 68% (n = 670) | AID 624248; also: % is scaled to controls: 0 for no effect and ±100 for the full control effect; nearly all actives have a fitted effect of over 55% in size
# ELG1-Luc MMS = MMS-stimulated human ELG1 repair inhibition, confirmed. actives 53% (n = 670). AID 624249. HEK293T luciferase-tagged ELG1 level, MMS stimulated. Potency, µM (top dose mostly 46.1 µM), for inactives: at the highest dose activity change, negative = inhibition, most hits filed as inhibitors. shares compounds with ELG1 DNA repair; also: % is scaled to controls: 0 for no effect and ±100 for the full control effect; nearly all actives have a fitted effect of over 60% in size
# ELG1 5FU viab = confirmation of ELG1 repair inhibitors: viability with 5FU; AID 624250; shares compounds with ELG1 DNA repair; 670 tested, under 10 active; Potency, µM (highest dose often 46.1 µM), inactives show at the top dose activity change, negative = viability loss, most hits filed as cytotoxic; cell viability with 5-FU, ELG1-dependent repair;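 also: ELG1-luc HEK293T cells cotreated with 5-fluorouridine at 10 µM final; viability measured 16 h after compound addition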
# ELG1 MMS viab = confirmation of ELG1 repair inhibitors: viability with MMS; Cell viability with MMS, ELG1-dependent DNA repair; actives 33% (n = 670); shares compounds with ELG1 DNA repair; AID 624251; Potency, µM (doses to about 46.1 µM), inactives show at the highest dose activity change, negative = viability loss, hits mostly cytotoxic;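 also: ELG1-luc HEK293T cells co-treated with 10 µM MMS; viability read 16 h after compound addition; % is scaled to controls: 0 for no effect and ±100 for the full control effect; nearly all actives have a fitted effect of over 60% in size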
# Cell viab unstim = counter-screen for ELG1 repair inhibitors: unstimulated cell viability; shares compounds with ELG1 DNA repair; actives 8% (n = 900); Potency, µM (top dose mostly 45.9 µM), without a hit: at the highest dose activity change, negative = loss of viability, actives largely listed as cytotoxic; AID 624252; cell viability counter-screen, unstimulated, luminescence;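 also: compound exposure lasted 16 hours before reading; % is scaled to controls: 0 for no effect and ±100 for the full control effect; nearly all actives have a fitted effect of over 55% in size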
# FLuc biochem = counter-screen for ELG1 repair inhibitors: firefly luciferase inhibition; shares compounds with ELG1 DNA repair; purified firefly luciferase, luminescence counter-screen; Potency, µM (highest dose often 57.5 µM), for the others: top-dose activity, negative = inhibition, actives largely listed as inhibitors; actives 10% (n = 350); AID 624253; also: % is scaled to controls: 0 for no effect and ±100 for the full control effect
# * = called active by the depositor; ? = inconclusive; . = not tested or not shown. Calls follow the shape of the dose curve; as a rule, active = well fitted curve in the direction sought with a large enough effect; inconclusive = small, poorly fitted or top-dose-only effect, or another doubt; inactive = no such curve, though single readings can be large; an effect the other way counts as inactive or inconclusive. Potency is read from the fitted curve at half-maximal effect.
SMILES,NPC1 promoter act,SMN2 splice enh,ELG1 genotox,Rab9 prom act,ELG1 DNA repair,FLuc counter,ELG1 FLuc counter,ELG1-Luc inh,ELG1-Luc MMS,ELG1 5FU viab,ELG1 MMS viab,Cell viab unstim,FLuc biochem
CCOC(=O)c1cccc(NS(=O)(=O)c2ccc(NC(C)=O)cc2)c1,1%,-48%,-19%,-15%,4.6µM*,0%,.,13µM*,10µM*,-9%,11µM*,?,.
CC1(C)Cc2c(c(N3CCOCC3)nc3sc4c(NCc5ccccc5)nnnc4c23)CS1,-4%,-9%,-6%,-2%,13µM*,6%,4%,2.5µM*,15%,?,-2%,-13%,-14%
O=C(Cc1ccc([N+](=O)[O-])cc1)N1CCN(Cc2ccc3c(c2)OCO3)CC1,-7%,.,-11%,-4%,?,5%,.,.,.,.,.,.,.
CC[C@@H]1/C=C/C=C/C[C@H](C)[C@@H](O)[C@](C)(O)C(=O)[C@H](C)[C@@H](O)[C@H](C)C(=O)[C@H](C)[C@@H](O)[C@H](C)/C=C/C(=O)O[C@H]2[C@@H](C)[C@@H](CC1)O[C@@]1(CC[C@@H](C)[C@@H](C[C@H](C)O)O1)[C@@H]2C,.,-40%,.,.,.,.,?,7.1µM*,0.011µM*,?,0.011µM*,0.028µM*,-2%
Cc1ccc(S(=O)(=O)NCC2CCC(C(=O)N3CCC4(CC3)OCCO4)CC2)cc1 (configuration not stated),14%,-16%,0%,-2%,-9%,2%,.,.,.,.,.,.,.

# Screening data from PubChem BioAssay.
